PINK1 modulator: A Quantitative High throughput Screen to Identify Chemical Modulators of PINK1 Expression; AID 624263, 2012; PINK1 immunofluorescence, high-content cytometry, 24 h; actives 0.2% (n = 410,000); Potency, µM (series often up to 76.6 µM), inactives show top-dose activation (PINK1 increase), actives largely listed as activators; active means well fitted activation curve with a large enough effect; inconclusive means small, poorly fitted or top-dose-only effect; cell line not stated here; further: % of control where 0% means no effect; nearly all actives have a fitted effect of over 65% in size
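Decision-based qHTS: stable cells, 24 h exposure to five compound concentrations, CCCP as control. Fixed cells stained for PINK1 plus nuclear, mitochondrial and cell markers, cytometer read.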
Epigenetic reg: Quantitative High-Throughput Screen for Regulators of Epigenetic Control; murine LDR cells, GFP reporter derepression, 30 h; Potency, µM (top dose mostly 53.9 µM), for the others: at the highest dose GFP activation, most hits filed as activators; actives 0.2% (n = 280,000); further: % of control where 0% means no effect; nearly all actives have a fitted effect of over 60% in size
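Reporter derepression read as number of fluorescent GFP-positive objects, 20-120 um in size, counted by laser-scanning cytometer. Mouse LDR line with an epigenetically silenced CMV-GFP locus; compound incubation 30 h, 37 C.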
Nrf2 activator: qHTS of Nrf2 Activators. actives 0.31% (n = 410,000). AID 624171, 2012. AREc32 ARE-luciferase reporter (MCF7-derived line), luminescence, 24 h. Potency, µM (highest dose often 46.1 µM), inactives show top-dose activation, most hits filed as activators; further: % of control where 0% means no effect; nearly all actives have a fitted effect of over 65% in size
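ARE activation measured as luciferase luminescence (Steady-Glo, 30 min RT) in AREc32_Fluc cells after 24 hr compound exposure at 37 deg C, 5% CO2; cells seeded overnight at 1000/well in OPTI-MEM, 5% FBS.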
A549 tox: Nrf2 qHTS screen for inhibitors: counterscreen for cytotoxicity. actives 0.16% (n = 390,000). A549 ARE-Fluc cells, CellTiter-Fluor viability, 18-24 h. Potency, µM (highest dose often 46 µM), for inactives: top-dose activity change, negative = cytotoxicity, hits mostly inhibitors. AID 504648, 2011; further: on the % scale 0 is the no-effect control and ±100 the full control effect
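A549 ARE-Fluc cells in 5% FBS OPTI-MEM, 5000 cells/well, rested 2 h then exposed to compounds in concentration-response for 18-24 h at 37 °C. Viability by CellTiter-Fluor fluorescence (Ex 405/Em 525) after 30 min; luciferase luminescence (BugLite, 15 min, RT) read afterwards.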
Nrf2 block: Nrf2 qHTS screen for inhibitors | A549 ARE-Fluc reporter, luciferase luminescence, 18-24 h | Potency, µM (titrated, usually from 46 µM), inactives show at the top dose activity change, negative = inhibition, most hits filed as inhibitors | actives 2.1% (n = 360,000) | AID 504444, 2011; further: on the % scale 0 is the no-effect control and ±100 the full control effect; nearly all actives have a fitted effect of over 60% in size
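Two sequential reads on A549 ARE_Fluc cells exposed to compound for 18-24 h: a CellTiter-Fluor fluorescence read for viability, then a luciferase luminescence read for Nrf2/ARE activity.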
* marks the source's active call; other numbers are inactive results; ? = inconclusive; . = no result given; [ ] = dose if it differs, or a comment. This is a sample that favours compounds with a hit; in the whole collection about 2.4% have one here. Unless noted, the call rests on the fitted dose curve; in most records, active means well fitted curve in the direction sought with a large enough effect; inconclusive means small, poorly fitted or top-dose-only effect, or another doubt; inactive means no such curve, though single readings can be large; an effect the other way counts as inactive or inconclusive. Potency means the concentration at half of the fitted maximal effect.

SMILES	PINK1 modulator	Epigenetic reg	Nrf2 activator	A549 tox	Nrf2 block
Cc1cccc(CCNC(=O)c2cc3c(s2)-c2c(C)cccc2OC3)c1	5.6%	1.4%	2.2%	7.5%	?
COc1ccc(-n2cc(C(=O)NC(C)c3ccccc3)c3ccccc3c2=O)cc1 (configuration not stated)	2.4%	2.2%	1.1%	-1.5%	-2.6%
NC(=O)CC(NC(=O)Cc1ccc(Br)cc1)c1ccc(NC2CCCCCC2)c([N+](=O)[O-])c1 (configuration not stated)	0.3%	7.2%	-0.7%	?	23.1µM*
CCNC(=O)c1ccc(-n2c(-c3ccccc3)cc3c2CCCCC3)cc1	1.1%	0.8%	?	?	?
Cc1ccc2c(CC(=O)Nc3ccc(S(=O)(=O)N4CCC(C)CC4)cc3)coc2c1	2.1%	-0.8%	0.1%	-22.5%	?
CCc1ccc(/C=C2\SC(=S)N(CCCC(=O)Nc3ccccc3C(=O)O)C2=O)cc1	0.4%	.	-0.5%	4.3%	2.3%
Cc1ccccc1CC1(CO)CCCN(C(=O)c2cc(Cl)ccc2F)C1 (configuration not stated)	-0.7%	-1.1%	-0.4%	-9.0%	11.6µM*
CC(C)(C)c1ccc(OCCC(=O)Nc2cccc(S(=O)(=O)NC3=NCCCCC3)c2)cc1	-2.7%	.	0.3%	?	18.4µM*
CC(C1CC1)N(Cc1ccccc1)C(=S)Nc1ccccc1Cl (configuration not stated)	8.2%	-1.2%	1.6%	-12.3%	29.1µM*
CC(C)(C)c1ccc(C(=O)Nc2nnc(SCC(=O)NCC3CCCO3)s2)cc1 (configuration not stated)	3.2%	.	-0.3%	-10.2%	10.3µM*
COc1ccc(Cn2c(O)c(C=Nc3ccc(C)cc3)c3ccccc3c2=O)cc1	-1.2%	1.0%	0.5%	?	9.2µM*
C=C(C)C(=O)Oc1ccc(N2C(=O)CCC2=O)cc1	2.1%	22.4µM*	?	-10.0%	-14.4%
Cc1ccc(NS(=O)(=O)c2ccc(C(=O)NCCN3CCOCC3)cc2)cc1	-3.4%	.	-0.2%	-2.1%	9.2µM*
Cc1nc2nncn2c(Nc2ccc(F)cc2)c1C	-0.5%	0.2%	0.9%	-11.6%	?
Cc1ccc2occ(CC(=O)Nc3ccc(S(=O)(=O)N4CCC(C)CC4)cc3)c2c1	-1.1%	-1.9%	-0.4%	-12.5%	25.9µM*
O=C(/C=C/Nc1ccccc1O)c1ccco1	0.4%	2.0%	11.2µM*	-10.5%	4.4%
Cc1ccccc1Nc1nnc(SCc2cc([N+](=O)[O-])cc3c2OCOC3)s1	0.4%[38.3 µM]	-0.8%	0.1%	-0.6%	25.9µM*
CCn1cc2nc(SCc3cccc(C(F)(F)F)c3)n(CCc3ccccc3)c(=O)c2n1	10.7%	-3.8%	0.0%	2.3%	14.6µM*
CC(=O)NC(c1ccc(C)cc1)c1cc([N+](=O)[O-])c2cccnc2c1O (configuration not stated)	23.0%	-1.0%	-0.1%	?	11.6µM*
O=C(NCc1cccnc1)/C(=C\c1ccc(-c2cccc(Cl)c2)o1)S(=O)(=O)c1ccccc1	-2.2%	0.0%	?	20.6µM*	20.6µM*
CCOC(=O)N1CCC(NC(=O)CSCc2nc(-c3ccc(OCC)cc3)oc2C)CC1	0.6%	.	0.0%	0.6%	-28.5%
N#C/C(=C\c1ccc(N2CCOCC2)cc1)c1ccccc1	-0.5%	-1.9%	3.8%	5.7%	?
COc1ccc(-c2noc(CCC(=O)NC3CCCCC3)n2)cc1	1.6%	.	-0.5%	-11.1%	16.4µM*
NS(=O)(=O)c1ccc(N2N=C(c3ccc(Br)cc3)CC2c2ccc(F)cc2)cc1 (configuration not stated)	-2.4%	9.5%	-1.7%	?	18.4µM*
N#Cc1nc(Nc2ccc(Br)cc2)nc(NC2CCCC2)n1	.	.	.	-17.7%	?
CCOC(=O)c1ccc2c(c1)sc1nc(-c3ccc(OCC)cc3)cn12	-0.4%	0.0%	4.3%	0.5%	?

Bioassay records: PubChem BioAssay, National Center for Advancing Translational Sciences (NCATS)
